LASV entry inh: inhibitors of Lassa virus binding or cell entry | hit rate 1.2% among 300,000 | Lassa virus pseudotype entry inhibition, cell reporter | Potency, µM (titrated, usually from 37.9 µM), without a hit: at the highest dose activity change, negative = inhibition, actives largely listed as inhibitors; calls by dose curve; tested in HEK293 cells; further: potency means the concentration at half of the fitted maximal effect; on the % scale 0 is the no-effect control and ±100 the full control effect; nearly all actives have a fitted effect of over 50% in size
Vaccinia mCherry: vaccinia inhibition (mCherry reporter); Vaccinia virus mCherry reporter infection, fluorescence; Potency, µM (highest dose often 36.5 µM), inactives show top-dose activity change, negative = inhibition, hits mostly inhibitors; hit rate 0.63% among 310,000; calls by dose curve; tested in A549 cells; further: potency means the concentration at half of the fitted maximal effect; on the % scale 0 is the no-effect control and ±100 the full control effect; nearly all actives have a fitted effect of over 35% in size
Vaccinia Venus: inhibitors of vaccinia virus (Venus reporter); Potency, µM (highest dose often 36.5 µM), without a hit: top-dose activity change, negative = inhibition, hits mostly inhibitors; AID 720580; Vaccinia virus Venus reporter expression, fluorescence; hit rate 0.46% among 330,000; calls by dose curve; tested in A549 cells; further: potency means the concentration at half of the fitted maximal effect; on the % scale 0 is the no-effect control and ±100 the full control effect; nearly all actives have a fitted effect of over 30% in size
CHX counter: counter-screen for Shiga toxin inhibitors: cycloheximide protein synthesis inhibition; hit rate 12% among 300,000; AID 2314; max response, %; cell reporter, cycloheximide protein synthesis inhibition counterscreen; in the data active means max response mostly above about 13%, no sharp cut-off; inactive means mostly below about 14%; further: read at 38.3 µM for the half of the compounds with a filed dose; 0% is about no effect
Shiga inhibitor: inhibitors of Shiga toxin in Vero cells; Vero cells, Shiga toxin protein synthesis inhibition reporter; inhibition, % at 38.7 µM; hit rate 9.2% among 290,000; in the data active means inhibition mostly above about 28%, no sharp cut-off; inactive means mostly below about 43%; further: 0% is about no effect
MARV entry inh: Marburg virus entry inhibition. Marburg virus pseudotyped entry inhibition, cell reporter. Potency, µM (series often up to 37.8 µM), inactives show at the top dose activity change, negative = inhibition, most hits filed as inhibitors. hit rate 1.8% among 300,000. AID 540276; calls by dose curve; tested in HEK293 cells; further: potency means the concentration at half of the fitted maximal effect; on the % scale 0 is the no-effect control and ±100 the full control effect
An asterisk follows results filed as active; i = inactive; ? = inconclusive; . = no result shown; [ ] = remark or other dose. The entries come from a sample that favours hits as a whole.

SMILES	LASV entry inh	Vaccinia mCherry	Vaccinia Venus	CHX counter	Shiga inhibitor	MARV entry inh
CC(C)C[C@H](N)CSSC[C@@H](N)CC(C)C	.	.	.	.	.	1.3µM*
CCCC(=O)Nc1ccc(C(=O)NNC(=S)NC(=O)c2cccs2)cc1	2%	?	-13%	-2	-7	-20%
COc1ccc(OC)c(CNC(=O)CCCn2ccc3cc(S(=O)(=O)N4CCCC4)ccc32)c1	-30%[46.1 µM]	-24%	-25%	12	-4	.
Cc1cccc(C)c1OCC(=O)Nc1ccc2c(c1)OCCO2	.	.	.	26	82*	.
O=C(Nc1ccc2c(c1)OCCO2)c1cccc(S(=O)(=O)N2CCCCC2)c1	-37%[14.3 µM]	-26%	-13%	20*	84*	9%
CN(C[C@H](O)COc1ccc(OC[C@H](O)CN(C)C2CCCCC2)cc1)C1CCCCC1	.	.	.	.	.	10µM*
CCC(=O)c1ccc(OCC(O)CN(C)C2CCCCC2)cc1 (stereo not given)	2%	.	-13%	0	-2	?
CC(C)(C)c1ccc(CN2C3=NCCCN3c3ccccc32)cc1	?	?	?	-5	-7	2.6µM*
Cc1c(C(=O)Nc2ccccc2)sc2nc(-c3ccccc3)cn12	3%	.	.	39*	61*	-1%
Cc1ccsc1C1NC(=O)c2c(sc3c2CCN(C)C3)N1 (stereo not given)	.	32%	-7%	1	-4	-7%
CCC(C)[C@H](NC(=O)OC(C)(C)C)C(=O)NCC1CCC(C(=O)N[C@@H](Cc2ccccc2)C(=O)O)CC1 (stereo not given in full)	.	.	.	-1	-7	.
CCOC(=O)c1c(C)[nH]c(N=Nc2cccc(OC)c2)c1C	.	-13%	-5%	58*	154*	?
CCc1ccc(NCc2cc3cc4c(cc3n(CC(=O)Nc3ccccc3C)c2=O)OCCO4)cc1	-25%[46.1 µM]	-10%	-13%	.	.	.
CC(C)c1ccc(C2c3[nH]c4ccccc4c3C[C@H]3C(=O)N(c4ccccc4C(=O)N4CCC[C@H]4C(=O)O)C(=O)N23)cc1 (stereo not given in full)	.	0%	3%	8	14	.
C=C(C)COc1ccc2c(CC)cc(=O)oc2c1	.	.	.	22*	49	.
Oc1c(/C=N/c2ccccn2)sc2ccccc12	.	.	.	40*	61*	.
Cc1cc2nc(-c3ccc(SCC(=O)Nc4ccc(S(=O)(=O)N5CCCC5)cc4)nc3)[nH]c2cc1C	?	-17%	-4%	36*	81*	12µM*
O=C(C[N+]12CN3CN(CN(C3)C1)C2)c1ccc(O)c(O)c1	.	-14%	-11%	.	.	.
CCOc1ccc(C(=O)Nc2ccc(C(=O)OCc3cc(=O)n4nc(CC)sc4n3)cc2)cc1	4%[46.1 µM]	i	-19%	.	.	.
CCNc1nc(NCC)nc(N/N=C(\C)c2ccc(OC)cc2)n1	.	i	?	-2	20	.
C/C(=N\NC(N)=S)C1C2C3CC4C5CC(C42)C1C53 (stereo not given)	-10%[46.1 µM]	11µM*	?	0	1	?
O=C(CCc1c[nH]c2ccccc12)NCCc1ccc2c(c1)OCCO2	?	-24%	-8%	17	84*	21%
CCCC(=O)Nc1ccc(C(=O)n2ccc(C)n2)cc1	2%	-11%	18%	11*	31	-12%
COc1cc2nccc(Oc3ccc(NC(=O)Nc4ccc(F)cc4F)c(F)c3)c2cc1OC	.	.	.	-11	-7	.
CC(C)(C)NC(=O)NC(=O)COc1ccc(Br)cc1Br	5.8µM*	-21%	-25%	90*	136*	?
SMILES	LASV entry inh	Vaccinia mCherry	Vaccinia Venus	CHX counter	Shiga inhibitor	MARV entry inh
CC(C)(C)c1csc(NC(=O)c2ccncc2)n1	?	-21%	-22%	14	19	?
Cc1cc(C)cc(OCC(=O)N(Cc2ccc(Cl)cc2)C2CCS(=O)(=O)C2)c1 (stereo not given)	7%[46.1 µM]	-19%	-20%	.	.	-19%[46.1 µM]
CCC(=O)Nc1ccc(NC(=S)NC(=O)c2cc3ccccc3o2)cc1	-15%	-9%	-1%	1	17	11%
Cc1ccc(C(C)C)c(OCC(=O)N2CCC(c3nc4ccccc4o3)CC2)c1	2%[46.1 µM]	-11%	-6%	.	.	-30%[46.1 µM]
O=C(O)CCC(=O)OC[C@@H](NC(=O)C(Cl)Cl)C(O)c1ccc([N+](=O)[O-])cc1 (stereo not given in full)	.	-18%	-5%	.	.	.
O=C(N/N=C/c1c(O)n(CCc2ccc(F)cc2)c(=O)[nH]c1=O)c1ccccc1	.	.	.	14*	53*	.
CCOc1cnc(-c2c(-c3c(Cl)cccc3Cl)noc2C)o1	?	-9%	-18%	-4	4	?
CC1CCN(C(=O)CNC(=O)c2ccc(Cl)cc2Cl)CC1	0%	-7%	-25%	27*	50*	0%
Cc1cc(C)cc(NC(=O)c2ccc(NC(=O)c3ccco3)cc2)c1	-26%[46.1 µM]	-4%	-23%	1	-8	?
CCOC(=O)C1CCCN(C(=O)CNC(=O)c2nn(-c3ccc(OC)c(Cl)c3)c(=O)c3ccccc23)C1 (stereo not given)	?	i	-4%	15	16	-22%[46.1 µM]
COc1ccc(-c2cn(CCc3c[nH]c4ccccc34)nn2)cc1	.	?	?	7.4*	20	.
CCOc1cc(C(F)(F)F)cnc1/C(N)=N/O	.	.	.	8	-6	0%
CC(=O)NC(CC(C)C)C(=O)O (stereo not given)	.	i	-12%	.	.	.
Oc1ccc(/C=N/Nc2nccnc2Cl)cc1	?	-19%	-6%	21*	75	?
CC(=O)Nc1ccccc1-c1nc(CNC(=O)c2cc(C)ccc2C)c(C)o1	.	-5%	12%	.	.	.
CCCCC(=O)Nc1ccc(NC(=O)c2cccs2)cn1	-7%	2%	-6%	.	.	10%
CCCCC(=O)Nc1ccc(F)c(Cl)c1	16%	.	.	16*	29	18%
COc1ccc(-c2cc(-c3ccccc3)c(C#N)c(S(C)(=O)=O)n2)cc1	?	i	-11%	-2	-8	?
N#Cc1c(NC(=O)c2ccco2)sc2c1CCC2	.	.	.	-4	-25	.
CCOC(=O)NC(=O)/C(C#N)=N\Nc1ccc(Cl)cc1	10%	.	-20%	-6	-6	6%[46.1 µM]
CCC(=O)Nc1cccc(NC(=S)NC(=O)c2cc3ccccc3o2)c1	?	-11%	-7%	35*	72*	?
CCC(=O)N1CCCC(C(=O)c2ccc(-c3ccccc3)cc2)C1 (stereo not given)	0%	-16%	-9%	13*	47	-4%
O=C(CN1C(=O)S/C(=C\c2ccccc2)C1=O)NC1CCS(=O)(=O)C1 (stereo not given)	23%[46.1 µM]	-21%	-10%	1	10	-20%[46.1 µM]
c1ccn2cc(CSc3nnc4ccccn34)nc2c1	-2%	-3%	-9%	57*	120*	?
CCOc1ccc(C(NC(=O)CC)c2c(O)ccc3ccccc23)cc1 (stereo not given)	.	.	.	-1	-10	.
Cc1cccc(-n2ncc(C(=O)NC3CCCC3)c2C2CCN(C(=O)OC(C)(C)C)CC2)c1	.	.	.	1	13	.
COc1ccc(Nc2cc(C)nc(N)n2)cc1	.	-15%	-23%	20*	37*	.
Cc1cc(NC(=O)CSCc2ccccc2)no1	.	i	0%	1	-4	.
